High-throughput results from PubChem.
Rows were chosen to be rich in hits. Some 1.5% of all compounds tested hit in one or more screens of this group.
NTR1 agonist – agonists of human neurotensin receptor NTR1; NTR1-U2OS beta-arrestin-GFP spot imaging, agonist mode; activation, % at 20 µM; AID 493036; P30989; 0.17% of 330,000 active;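 active = activation at or above 40% of the spot to cytoplasm intensity ratio, with at least 20 cells analyzed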;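 note: 0% = DMSO without peptide and 100% = 100 nM NTR1 peptide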
ABHD5 PLIN5 PPI – ABHD5-PLIN5 protein interaction inhibition; Q00G26+Q8WTS1; Split G. princeps luciferase complementation, luminescence, 4 h; inhibition, % at 4 µM; 0.78% of 360,000 active;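 active = inhibition above the mean inhibition across every tested compound plus 3 SD, cut at about 22% in these data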;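 note: 0% = DMSO only wells and the 100% control is not disclosed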
NOD2-RIPK2 inh – NOD2-RIPK2 protein interaction inhibition | O43353 | CHO BLA complementation NOD2-RIPK2, CCF4 ratio | inhibition, % at 4.98 µM | 0.38% of 360,000 active | AID 624267; in the data active = inhibition above about 21%;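 note: 0% = vehicle only and 100% = reference blocker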
TLR9-MyD88 inh – TLR9-MyD88 interaction inhibition; Q9NR96+Q99836; CHO BLA complementation TLR9-MyD88, CCF4 FRET ratio; inhibition, % at 4.98 µM; 0.21% of 340,000 active; AID 504734;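 active = inhibition above the mean over all tested compounds plus 3 SD, cut at about 21% in these data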;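 note: 0% = DMSO only wells and 100% = clavulanate BLA inhibitor control wells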
TLR4 MyD88 comp – blocks binding of human TLR4 to MyD88; HeLa CL3-4 TLR4/MyD88 BLA complementation, FRET ratio; inhibition, % at 8.4 µM; 0.18% of 200,000 active; AID 861; in the data active = inhibition above about 25%;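 note: 0% = vehicle and 100% = reference inhibitor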
Beta2AR agonist – activates human beta-2 adrenergic receptor causing internalization; response, % (no concentration beside the values); Am2.2-beta2AR cells, FAP receptor internalization, flow cytometry; AID 504454; 0.43% of 340,000 active; P07550;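 active = response above a set limit, near 3 SD of response in nonfluorescent compounds, cut at about 42% in these data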
Target sequence (P07550 whole entry, looked up): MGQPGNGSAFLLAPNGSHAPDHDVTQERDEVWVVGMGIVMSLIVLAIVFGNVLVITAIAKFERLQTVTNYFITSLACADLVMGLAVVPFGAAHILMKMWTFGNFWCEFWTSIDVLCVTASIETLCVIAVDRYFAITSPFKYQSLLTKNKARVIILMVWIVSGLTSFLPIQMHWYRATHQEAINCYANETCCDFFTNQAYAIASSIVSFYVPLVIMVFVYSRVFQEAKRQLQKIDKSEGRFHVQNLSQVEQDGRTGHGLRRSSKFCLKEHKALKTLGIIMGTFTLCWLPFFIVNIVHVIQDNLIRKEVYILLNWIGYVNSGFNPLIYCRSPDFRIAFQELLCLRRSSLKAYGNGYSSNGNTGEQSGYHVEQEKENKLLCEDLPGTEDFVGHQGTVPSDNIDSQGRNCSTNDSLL
Numbers without * were called inactive; . = not tested or not shown.

SMILES	NTR1 agonist	ABHD5 PLIN5 PPI	NOD2-RIPK2 inh	TLR9-MyD88 inh	TLR4 MyD88 comp	Beta2AR agonist
CCCCNc1c(-c2ccc(SC(C)CC)c(OC)c2)nc2ccc(Cl)cn12 (centres undefined)	0	-36	11	16	.	52*
CCCCN(C(C)=O)c1c(CC)nc2ccc(C(=O)NCCOc3ccc(OC)cc3)cn12	.	7	-3	.	.	.
CC(=O)N/C(=C/c1ccccc1)c1ccccc1	-1	0	-10	7	.	1
COc1ccc(CNC[C@@H](CCCCN(C)Cc2ccc(OC)cc2)N2C[C@H](c3ccccc3)N(CCc3ccc(Cl)c(Cl)c3)C(=O)C2=O)cc1	22	32*	29*	9	4	102*
O=C(NCNC(=O)c1ccccc1)c1ccccc1	1	5	-5	5	-1	63*
N=c1c(C(=O)NCc2ccco2)cc2c(=O)n3ccccc3nc2n1C1CCCC1	3	23*	0	2	.	8
Cc1ccc(S(=O)(=O)NC2=C(N3CCN(Cc4ccccc4)CC3)C(=O)c3ccccc3C2=O)cc1	1	-22	-3	-19	-9	53*
O=C(NC1CCCCC1)C1c2ccccc2OCC(=O)N1CC(F)(F)F (centres undefined)	.	-3	-11	.	.	.
CCOc1cc(/C=N/NC(N)=S)cc(Br)c1OCc1ccccc1C	42*	-16	-5	-3	-4	11
CC1=C(C(=O)N2CCCCCC2)CC(CC(=O)NCCc2ccccn2)C(=O)N1CCC1=CCCCC1 (centres undefined)	.	6	-9	.	.	.
CCCCCCCCC[n+]1cccc2c3ccccc3ccc21	9	29*	4	3	22	-5
COc1ccc2[nH]c3c4c(ccc3c2c1)C(=O)C=CC4=O	19	13	0	8	.	61*
CCCOc1cccc(C(=O)Nc2cccc(NC(=O)c3ccco3)c2)c1	-2	-1	-6	-7	-10	-1
Cc1ccc(NC(=O)c2ncn(CCCNCC3CCCCC3)n2)cc1C	.	-2	11	-10	.	.
CC(=O)Nc1cc(-c2ccc(C(=O)NC3CC3)cc2)cn2c(-c3ccc(F)c(Cl)c3)cnc12	.	-1	10	.	.	.
Cc1oc2c(c1C(=O)c1ccccc1)C(=O)C(=O)c1ccccc1-2	14	-14	-2	2	-5	98*
COc1ccc(CNC(=O)C2CCN(S(=O)(=O)c3ccc4c(c3)NC(=O)C(C)S4)CC2)cc1 (centres undefined)	0	2	-16	-5	.	12
Cc1cc(/C=C2\NC(=S)N(C)C2=O)ccc1N1CCCC1	-4	-1	18	16	23	-49
CN1/C(=C\C(=O)c2cccs2)C(C)(C)c2ccccc21	0	-5	12	-5	3	-7
O[C@@H]1CN(Cc2cccs2)[C@@H](c2ccc(Cl)cc2)C[C@H]1n1cc(-c2ccc(F)cc2)nn1	.	-6	4	-6	.	.
CCOc1ccccc1-c1ccc(C(=O)NCc2ccc(Cl)cc2)o1	.	-3	1	.	.	.
O=S(=O)(Cc1ccccc1)N(O)c1ccccc1	3	-9	2	6	.	77*
Cc1cc(Cl)ccc1OCC(=O)N/N=C/c1ccncc1	0	-5	0	-9	.	-11
O=C(NCCCO)Nc1ccc2nc(-c3ccco3)c(-c3ccco3)nc2c1	0	.	.	.	-1	.
O=C(COc1ccccc1/C=C\c1nc(O)c([N+](=O)[O-])c(=O)[nH]1)Nc1ccccc1	.	23*	-4	1	-6	1
SMILES	NTR1 agonist	ABHD5 PLIN5 PPI	NOD2-RIPK2 inh	TLR9-MyD88 inh	TLR4 MyD88 comp	Beta2AR agonist
Fc1ccccc1NC(=S)N1CCN(C/C=C/c2ccccc2)CC1	1	0	-2	0	8	56*
C/C(=C\C(=O)c1ccc(Br)cc1)NCc1ccccc1	2	-1	2	-5	7	46*
O=C(O)CNS(=O)(=O)Cc1ccccc1	0	-5	2	-6	.	9
CCOC(=O)/C=C/C(=O)OCC(=O)Nc1cccc(Br)c1	0	11	-11	1	-18	43*
CNC(CC(=O)c1ccc([N+](=O)[O-])cc1)C(Cl)(Cl)Cl (centres undefined)	.	5	-2	-3	-3	91*
N=c1c(C(=O)NCCN2CCOCC2)cc2c(=O)n3ccccc3nc2n1Cc1ccc(F)cc1	2	4	-9	-19	.	-7
CC(=O)Nc1cc(-c2cccc(F)c2)cn2c(-c3ccc(F)cc3)cnc12	.	-2	13	.	.	.
COc1ccc(CCNC(=O)c2ccc3nc(-c4ccco4)c(-c4ccco4)nc3c2)cc1OC	3	34*	-4	0	-1	20
CN(Cc1ccc(Cl)cc1)C(CCc1ccccc1)C(=O)NC1CCCCC1 (centres undefined)	.	-5	-17	.	.	.
CCC1(CC)NC(=O)N(CC(=O)N2N=C(c3ccc(Cl)cc3)CC2c2ccco2)C1=O (centres undefined)	-1	22*	1	-12	11	8
Cn1c(=O)c(C(=O)NNC(=O)c2cccc(Cl)c2)c(O)c2ccccc21	5	3	-8	9	.	77*
Cc1oc(-c2ccc(F)cc2)cc1-c1nn2c(-c3ccoc3C)nnc2s1	1	30*	-3	-4	.	3
CC1(C(=O)NS(=O)(=O)c2ccc(C#N)cc2)CCN1C(=O)C1(c2ccccc2)CC1 (centres undefined)	.	-1	6	.	.	.
CC(=O)n1cc(N(C(=O)CCl)c2ccc(Cl)cc2)c2ccccc21	28	10	9	.	.	46*
Cc1ccc(S(=O)(=O)NC2=C(N3CCN(c4ccccc4F)CC3)C(=O)c3ccccc3C2=O)cc1	3	-4	1	5	-12	4
Cc1cc(=O)oc2cc(OCc3ccc(C(=O)OCC(=O)Nc4ccc(N(C)C)cc4)cc3)ccc12	0	5	-1	2	-4	49*
Cc1ccc(C)c(S(=O)(=O)N2CCCC2CNC(=O)C(=O)NC2CCCC2)c1 (centres undefined)	0	-9	-5	-7	.	61*
COC(=O)c1ccc2nc(C3CCCCC3)c(Cc3ccc(C)cc3)n2c1	.	-1	-6	.	.	.
Cc1ccc(/C=C/C(=O)Nc2ccc([N+](=O)[O-])cc2)o1	3	29*	6	-3	-3	0
CS(=O)(=O)c1cc([N+](=O)[O-])c(Sc2nc3ccccc3[nH]2)c([N+](=O)[O-])c1	31	48*	-2	6	5	63*
